According to PubChem BioAssay (Tox21):
A number with no mark means an inactive call. Inconclusive results are not listed. Where a call stands in place of a potency, no number is given. Activity calls are given as the source filed them. Unless noted, the call rests on the fitted dose curve.

Legend:
[1] = Nuclear factor erythroid 2-related factor 2/antioxidant responsive element (Nrf2/ARE) small molecule agonists: qHTS cell viability counter screen in human keratinocytes (AID 1919968; active means well fitted curve in the direction sought with a large enough effect in the repeat runs; an effect the other way counts as inactive or inconclusive; further: nearly all actives have a fitted effect of over 55% in size)
In short: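 After a 5 h attachment period, ARE-reporter keratinocytes were dosed with compounds in DMSO and then cultured 23 h at 37 C. Cell viability came from CellTiter-Fluor signal read after a further 1 h.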

[2] = biological target: Gonadotropin-releasing hormone receptor (Homo sapiens) (UniProt P30968); experiment: Human gonadotropin-releasing hormone receptor (GnRHR) small molecule agonists, calcium flux assay in GnRHR-HEK293 cells (AID 1920063); further: nearly all actives have a fitted effect of over 35% in size
Chain of Gonadotropin-releasing hormone receptor (Homo sapiens) (P30968 whole entry, looked up): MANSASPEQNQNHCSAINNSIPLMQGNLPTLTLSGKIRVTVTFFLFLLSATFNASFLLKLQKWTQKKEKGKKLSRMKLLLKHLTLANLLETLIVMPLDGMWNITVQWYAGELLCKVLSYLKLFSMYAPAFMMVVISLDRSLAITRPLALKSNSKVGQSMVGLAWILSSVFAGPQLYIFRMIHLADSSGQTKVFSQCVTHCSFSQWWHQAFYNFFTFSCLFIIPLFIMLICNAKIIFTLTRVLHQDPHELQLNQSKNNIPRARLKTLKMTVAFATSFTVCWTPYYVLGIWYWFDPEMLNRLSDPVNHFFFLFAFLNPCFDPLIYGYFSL
In short: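 We seeded human GnRHR-expressing HEK293 cells for 18 hours, loaded them with calcium dye for an hour at 37 C, added test compounds, and recorded fluorescence intensity kinetically for three minutes.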

[3] = biological target: KiSS-1 receptor (Homo sapiens) (UniProt Q969F8); experiment: Human kisspeptin (KISS1R) small molecule agonists, calcium flux assay in KISS1R-HEK293 cells (AID 1920064; active means well fitted curve in the direction sought with a large enough effect in the repeat runs; an effect the other way counts as inactive or inconclusive)
Chain of KiSS-1 receptor (Homo sapiens) (Q969F8 whole entry, looked up): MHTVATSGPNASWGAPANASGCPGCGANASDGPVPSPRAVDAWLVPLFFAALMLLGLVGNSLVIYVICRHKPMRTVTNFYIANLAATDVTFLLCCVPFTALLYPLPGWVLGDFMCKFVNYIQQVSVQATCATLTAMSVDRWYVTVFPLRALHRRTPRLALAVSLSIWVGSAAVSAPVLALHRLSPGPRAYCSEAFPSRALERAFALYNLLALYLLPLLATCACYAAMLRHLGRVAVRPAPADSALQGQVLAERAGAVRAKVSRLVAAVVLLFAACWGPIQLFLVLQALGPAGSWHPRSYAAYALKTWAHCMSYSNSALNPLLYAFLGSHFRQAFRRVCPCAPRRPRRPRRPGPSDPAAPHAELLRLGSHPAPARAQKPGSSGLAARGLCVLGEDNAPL
In short: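 Kinetic calcium assay, 1 s sampling over 3 min at Ex/Em 480/540, in HEK293 cells engineered with human KISS1R; compounds delivered in DMSO after 1 h dye loading.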

[4] = G protein-coupled receptor (GPCR) small molecule agonists, calcium flux assay: HEK293 wild type cell line counter screen (AID 1920065)
In short: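 Calcium-sensitive dye, loaded 1 h at 37 C into cells cultured 18 h, reports compound-evoked calcium release as fluorescence (Ex/Em 480/540), measured over 3 min. Agonist mode; 15-point titrations, triplicate.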

[5] = p53 small molecule agonists, cell-based qHTS assay with human liver microsomes (AID 1963577)
In short: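 Compounds act here after metabolic activation: human liver microsomes and NADPH, both at 0.5 mg/mL final, were co-added to p53RE-bla cells. Incubation ran 16 h at 37 C, followed by LiveBLAzer detection.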

[6] = p53 small molecule agonists, cell-based qHTS assay with rat liver microsomes (AID 1963578)
In short: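 Read-out is beta-lactamase reporter fluorescence (LiveBLAzer, 2 h, room temperature, dark) in p53RE-bla cells treated 16 h at 37 C with compound, rat liver microsomes and NADPH, both 0.5 mg/mL final.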

[7] = p53 small molecule agonists, cell-based qHTS assay with human liver microsomes: qHTS cell viability counter screen (AID 1963579); further: nearly all actives have a fitted effect of over 45% in size
In short: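 Cells carrying the p53 response-element beta-lactamase reporter are treated for 16 h at 37 C with test compounds in the presence of human liver microsomes and NADPH (both 0.5 mg/mL final); ATP-based CellTiter-Glo luminescence then reports viability.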

[8] = p53 small molecule agonists, cell-based qHTS assay with rat liver microsomes: qHTS cell viability counter screen (AID 1963580); further: nearly all actives have a fitted effect of over 45% in size
In short: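 Intracellular ATP, by CellTiter-Glo luminescence, defines viability. HCT-116 p53RE-bla cells, 4,000 per well, were compound-treated in the presence of rat liver microsomes and NADPH for 16 h at 37 C.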

[9] = p53 small molecule agonists, cell-based qHTS assay: qHTS cell viability counter screen (AID 1963581); further: nearly all actives have a fitted effect of over 45% in size
In short: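 Following 5 h attachment, HCT-116 p53RE-bla cells took up compound for 16 h at 37 C; the reporter was read with B/G FRET substrate (2 h RT), and viability then via CellTiter-Glo ATP luminescence.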

[10] = p53 small molecule agonists, cell-based qHTS assay (AID 1963582; active means well fitted activation curve with a large enough effect in the signal ratio in the repeat runs, not every such curve was filed as active; the % refers to the signal ratio; further: potency means the concentration at half of the fitted maximal effect)
In short: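 In this cell-based concentration-response screen, a p53 response element drives beta-lactamase; cells received DMSO-borne compounds after 5 h culture and were incubated a further 16 h before FRET substrate development.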

[11] = biological target: 5-hydroxytryptamine receptor 2A (Homo sapiens) (UniProt P28223); experiment: 5-hydroxytryptamine receptor 2A (HTR2A) small molecule antagonists, cell-based qHTS assay (AID 1963586); further: nearly all actives have a fitted effect of over 45% in size
Chain of 5-hydroxytryptamine receptor 2A (Homo sapiens) (P28223 whole entry, looked up): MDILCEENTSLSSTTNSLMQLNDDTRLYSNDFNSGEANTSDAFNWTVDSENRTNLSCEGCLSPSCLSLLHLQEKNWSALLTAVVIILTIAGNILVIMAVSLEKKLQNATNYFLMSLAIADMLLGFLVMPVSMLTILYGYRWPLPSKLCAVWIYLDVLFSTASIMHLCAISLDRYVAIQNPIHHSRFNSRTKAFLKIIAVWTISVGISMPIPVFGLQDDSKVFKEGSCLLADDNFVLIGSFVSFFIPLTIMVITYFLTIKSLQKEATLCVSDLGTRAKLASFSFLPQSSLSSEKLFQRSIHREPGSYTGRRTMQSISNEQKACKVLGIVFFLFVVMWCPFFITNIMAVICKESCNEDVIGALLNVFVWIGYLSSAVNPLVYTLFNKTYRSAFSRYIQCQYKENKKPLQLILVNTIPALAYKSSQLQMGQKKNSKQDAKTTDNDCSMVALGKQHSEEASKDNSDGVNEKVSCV
In short: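 Antagonist-mode intracellular calcium assay: DOI (4 nM) added after 5 min compound pre-incubation at room temperature to dye-loaded HTR2A-CHO cells. Fluorescence followed for 3 min, sampled every second.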

[12] = biological target: 5-hydroxytryptamine receptor 2A (Homo sapiens) (UniProt P28223); experiment: 5-hydroxytryptamine receptor 2A (HTR2A) small molecule agonists, cell-based qHTS assay (AID 1963587); further: nearly all actives have a fitted effect of over 30% in size
In short: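 Kinetic calcium-flux fluorescence (2 min, 1 sec intervals) after compound addition in agonist mode. HTR2A-CHO cells were cultured 18 h, then dye-loaded 1 h at 37 C.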

[13] = biological target: Muscarinic acetylcholine receptor M1 (Homo sapiens) (UniProt P11229); experiment: Cholinergic receptor muscarinic 1 (CHRM1) small molecule antagonists, cell-based qHTS assay (AID 1963588); further: nearly all actives have a fitted effect of over 40% in size; further: potency means the concentration at half of the fitted maximal effect
Chain of Muscarinic acetylcholine receptor M1 (Homo sapiens) (P11229 whole entry, looked up): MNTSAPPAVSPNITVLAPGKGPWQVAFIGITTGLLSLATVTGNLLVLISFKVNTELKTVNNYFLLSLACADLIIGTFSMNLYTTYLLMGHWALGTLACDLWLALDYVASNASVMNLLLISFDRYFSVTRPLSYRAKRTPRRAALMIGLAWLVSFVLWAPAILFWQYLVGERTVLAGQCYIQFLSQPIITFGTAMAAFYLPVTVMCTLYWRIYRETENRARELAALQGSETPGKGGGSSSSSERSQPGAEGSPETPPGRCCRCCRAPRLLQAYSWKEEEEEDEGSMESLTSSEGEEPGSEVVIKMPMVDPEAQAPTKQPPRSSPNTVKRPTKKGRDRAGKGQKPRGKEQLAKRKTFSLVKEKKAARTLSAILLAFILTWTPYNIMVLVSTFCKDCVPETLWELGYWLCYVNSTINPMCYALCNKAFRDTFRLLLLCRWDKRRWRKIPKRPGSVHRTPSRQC
In short: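 CHRM1-CHO calcium-flux assay, antagonist mode. Cells were seeded 18 h, dye-loaded 1 h at 37 C and given compound for 5 min at RT, then acetylcholine was added at 50nM. FDSS fluorescence was read 3 min; 15 concentrations, three runs.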

[14] = biological target: Muscarinic acetylcholine receptor M1 (Homo sapiens) (UniProt P11229); experiment: Cholinergic receptor muscarinic 1 (CHRM1) small molecule agonists, cell-based qHTS assay (AID 1963589); further: nearly all actives have a fitted effect of over 35% in size
In short: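 Measures agonist-induced intracellular calcium rise. Stable human CHRM1 CHO line, 1 h dye load at 37 C, compounds from DMSO, kinetic fluorescence read.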

[15] = cAMP Responsive Elements (CRE) small molecule agonists, cell-based qHTS assay (AID 1963590)
In short: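 A CRE-responsive beta-lactamase reporter in HEK 293T cells was used. Treatment ran 3 h at 37 C; detection used LiveBLAzer B/G FRET substrate for 2 h at room temperature.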

[16] = cAMP Responsive Elements (CRE) small molecule antagonists, cell-based qHTS assay (AID 1963591; active means well fitted inhibition curve with a large enough effect in the signal ratio in the repeat runs, not every such curve was filed as active; the % refers to the signal ratio)
In short: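 HEK293T cells carrying a CRE-driven beta-lactamase reporter receive compound and NKH477 (0.25 uM final) for 3 h. Fluorescence from LiveBLAzer B/G FRET substrate is read after 2 h at room temperature.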

[17] = biological target: Beta-2 adrenergic receptor (Homo sapiens) (UniProt P07550); experiment: Adrenergic beta2 receptor (ADRB2) small molecule antagonists, cell-based qHTS assay (AID 1963592); further: series mostly up to about 92 µM; nearly all actives have a fitted effect of over 50% in size
Chain of Beta-2 adrenergic receptor (Homo sapiens) (P07550 whole entry, looked up): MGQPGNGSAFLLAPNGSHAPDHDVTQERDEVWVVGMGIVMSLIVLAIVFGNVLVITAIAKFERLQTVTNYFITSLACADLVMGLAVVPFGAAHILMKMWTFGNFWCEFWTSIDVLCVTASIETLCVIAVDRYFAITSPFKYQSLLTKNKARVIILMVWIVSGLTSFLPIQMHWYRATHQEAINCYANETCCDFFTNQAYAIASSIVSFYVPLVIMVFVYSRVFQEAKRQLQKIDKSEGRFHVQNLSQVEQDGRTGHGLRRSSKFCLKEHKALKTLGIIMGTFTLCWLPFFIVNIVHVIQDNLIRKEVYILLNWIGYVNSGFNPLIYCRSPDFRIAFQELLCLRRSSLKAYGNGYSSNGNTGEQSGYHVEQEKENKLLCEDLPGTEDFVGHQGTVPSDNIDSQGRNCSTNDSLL
In short: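 Cells (CHO, stable ADRB2 overexpression) incubated 18-20hr at 37C; compounds added from DMSO; agonist mix (1nM isoproterenol, 100uM IBMX, 25uM Ro-20-1724) added; 0.5hr RT; d2-cAMP and anti-cAMP-cryptate added; 1hr RT; 665/615 nm read.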

[18] = biological target: D(2) dopamine receptor (Homo sapiens) (UniProt P14416); experiment: Dopamine D2 receptor (DRD2) small molecule antagonists, cell-based qHTS assay (AID 1963595; active means well fitted inhibition curve with a large enough effect in the signal ratio in the repeat runs, with a control signal flat; the % refers to the signal ratio)
Chain of D(2) dopamine receptor (Homo sapiens) (P14416 whole entry, looked up): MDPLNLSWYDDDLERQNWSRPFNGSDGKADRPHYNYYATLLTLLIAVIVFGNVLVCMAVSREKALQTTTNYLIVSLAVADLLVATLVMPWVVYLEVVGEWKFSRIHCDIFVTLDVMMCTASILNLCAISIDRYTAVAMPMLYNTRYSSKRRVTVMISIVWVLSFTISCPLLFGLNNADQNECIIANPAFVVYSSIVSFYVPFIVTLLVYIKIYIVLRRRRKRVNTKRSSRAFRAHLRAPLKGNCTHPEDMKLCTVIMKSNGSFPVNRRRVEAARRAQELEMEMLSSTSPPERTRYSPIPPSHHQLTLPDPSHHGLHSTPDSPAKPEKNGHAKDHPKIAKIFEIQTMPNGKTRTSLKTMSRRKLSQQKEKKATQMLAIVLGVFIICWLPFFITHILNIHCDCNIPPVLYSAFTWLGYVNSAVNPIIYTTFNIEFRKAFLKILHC
In short: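 HTRF cAMP read-out at 665 and 620 nm emission (340 nm excitation). Antagonist mode: compounds were tested against 12 nM quinpirole in DRD2-HEK293 cells, with 200 nM NKH477 raising cAMP and 0.1 mM Ro20-1724 blocking its breakdown.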

[19] = biological target: Beta-2 adrenergic receptor (Homo sapiens) (UniProt P07550); experiment: Adrenergic beta2 receptor (ADRB2) small molecule agonists, cell-based qHTS assay (AID 1963593); further: potency means the concentration at half of the fitted maximal effect;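 on activation: CHO cells stably overexpressing human ADRB2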
In short: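 CHO cells stably over-expressing ADRB2 were plated overnight at 37C, then dosed with compounds plus a stimulation mix containing 100uM IBMX and 25uM Ro-20-1724 for 0.5hr at room temperature. cAMP was measured by HTRF competition, 1hr.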

[20] = biological target: D(2) dopamine receptor (Homo sapiens) (UniProt P14416); experiment: Dopamine D2 receptor (DRD2) small molecule agonists, cell-based qHTS assay (AID 1963594); further: nearly all actives have a fitted effect of over 35% in size
In short: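 cAMP accumulation in DRD2-HEK293 cells measured by HTRF after 1 h detection; compounds added 10 min before NKH477 (200nM […]) forskolin-analogue stimulation, 30 min at room temperature, with Ro20-1724 present at 0.1 mM final.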

Row | SMILES | Potency [1] | Potency [2] | outcome [3] | outcome [4] | Potency [5] | Potency [6] | Potency [7] | Potency [8] | Potency [9] | Potency [10] | Potency [11] | Potency [12] | Potency [13] | Potency [14] | Potency [15] | Potency [16] | Potency [17] | Potency [18] | Potency [19] | Potency [20]
1 | COC(=O)CC#N | inactive | inactive | inactive | inactive | inactive | inactive | inactive | inactive | inactive | inactive | inactive | inactive | inactive | inactive | inactive | inactive | inactive | inactive | – | –
2 | CC1(C)S[C@@H]2[C@H](NC(=O)Cc3ccccc3)C(=O)N2[C@H]1C(=O)O (tested in a mixture with another compound) | inactive | inactive | inactive | inactive | inactive | inactive | inactive | inactive | inactive | inactive | – | – | – | – | inactive | inactive | inactive | – | inactive | inactive
3 | CCCCOc1ccc(C(=O)CCN2CCCCC2)cc1 | inactive | inactive | inactive | inactive | inactive | inactive | inactive | inactive | inactive | inactive | – | inactive | 10.3 µM (active) | inactive | inactive | inactive | – | inactive | 13.3 µM (active) | –
4 | CCCCOC(=O)C(C)Oc1ccc(Oc2ccc(C(F)(F)F)cn2)cc1 (centres undefined) | inactive | inactive | inactive | inactive | inactive | inactive | inactive | inactive | inactive | inactive | inactive | inactive | – | inactive | inactive | inactive | inactive | inactive | inactive | –
5 | CCCCC(CC)COC(=O)CC#N (centres undefined) | inactive | inactive | inactive | inactive | inactive | inactive | inactive | inactive | inactive | inactive | inactive | inactive | inactive | inactive | inactive | – | inactive | inactive | inactive | inactive
6 | C#CC(C)(CC)OC(=O)c1ccccc1C(=O)O (centres undefined) | inactive | inactive | inactive | inactive | inactive | inactive | inactive | inactive | inactive | inactive | inactive | inactive | inactive | inactive | – | inactive | inactive | inactive | – | –
7 | CCOC(=O)CCc1ccccc1 | inactive | inactive | inactive | inactive | inactive | inactive | inactive | inactive | inactive | inactive | inactive | inactive | inactive | inactive | inactive | – | inactive | inactive | – | inactive
8 | Cc1ccc(CCn2c3c(c4cc(Cl)ccc42)CN(C)CC3)cn1 | inactive | inactive | inactive | inactive | inactive | inactive | inactive | inactive | inactive | inactive | – | inactive | inactive | inactive | inactive | inactive | inactive | inactive | – | inactive
9 | CN1CCCN=C1COC(=O)C(O)(c1ccccc1)C1CCCCC1 (centres undefined) | inactive | inactive | inactive | inactive | inactive | inactive | inactive | inactive | inactive | inactive | inactive | inactive | 0.0116 µM (active) | inactive | – | inactive | – | – | inactive | inactive
10 | C[C@H]1O[C@@H](n2cc(F)c(=O)[nH]c2=O)[C@H](O)[C@@H]1O | inactive | inactive | inactive | inactive | inactive | inactive | inactive | inactive | inactive | 15.8 µM (active) | – | – | – | – | inactive | inactive | inactive | inactive | inactive | inactive
11 | Nc1cccc2c(=O)[nH][nH]c(=O)c12 | inactive | inactive | inactive | inactive | inactive | inactive | inactive | inactive | inactive | inactive | – | inactive | inactive | inactive | – | – | inactive | inactive | – | inactive
12 | CC(C)=CC(=O)O | inactive | inactive | inactive | inactive | inactive | inactive | inactive | inactive | inactive | inactive | inactive | inactive | – | – | inactive | – | inactive | inactive | – | inactive
13 | CSc1nc(NC2CC2)nc(NC(C)(C)C)n1 | inactive | inactive | inactive | inactive | inactive | inactive | inactive | inactive | inactive | inactive | inactive | – | inactive | inactive | inactive | – | inactive | inactive | – | inactive
14 | CCC=CC#N | inactive | inactive | inactive | inactive | inactive | inactive | inactive | inactive | inactive | inactive | inactive | – | inactive | inactive | inactive | – | inactive | inactive | – | inactive
